Compounds with a hit are over-represented: about 2.2% of the library has one in this group of screens.
Nrf2 ARE act: qHTS of Nrf2 Activators. AREc32 ARE-luciferase reporter (MCF7-derived line), luminescence, 24 h. Potency, µM (titrated, usually from 46.1 µM), without a hit: top-dose activation, usual class: activators. hit rate 0.31% among 410,000; also: potency is read from the fitted curve at half-maximal effect; % of control where 0% means no effect; nearly all actives have a fitted effect of over 65% in size
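Luminescent ARE reporter assay in AREc32_Fluc cells: overnight plating at 37 deg C, 24 hr compound incubation, Steady-Glo added, 30 min RT before reading.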
PI4K2A inh: qHTS for small molecular inhibitors of PI4K2A. hit rate 0.13% among 420,000. activity change, negative = inhibition, % at 76.9 µM. purified PI4K2A, ADP-Glo luminescence, 1 h; active compounds read low; in the data active = activity change below about -50%; inconclusive = mostly about -30% to -49%;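 also: -100% = wells without enzyme as full effect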
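ADP-Glo luminescence measured ADP generated by PI4K2A enzyme (4 ug/mL before mixing) with 1.2 mM PI substrate (pre-mix) and 300 microM ATP (pre-mix). Tris pH7.5 buffer with MgCl2, Triton X-100; 1 h reaction at ambient temperature.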
miR-21 act: qHTS Assay for Modulators of miRNAs and/orActivators of miR-21. HeLa miR-21 FLuc reporter, luciferase, 48 h. Potency, µM (series often up to 38.3 µM), inactives show top-dose activity change, positive = activation, usual class: activators. 340,000 tested, under 10 active. AID 2288, 2010;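 also: % of control where 0% means no effect; miR-21 action dims this reporter so a rising signal means less miR-21 action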
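Luminescence from a firefly luciferase reporter carrying a miR-21 binding site downstream, stably expressed under a CMV promoter in HeLa cells that make miR-21 endogenously, reports miRNA modulation after 48 h compound exposure up to approximately 40uM final.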
GALK inh: qHTS Assay for Inhibitors of Human Galactokinase (GALK); P51570; Purified GALK, Kinase-Glo residual ATP luminescence; Potency, µM (series often up to 57.5 µM), for the others: at the highest dose activity change, negative = inhibition, actives largely listed as inhibitors; hit rate 0.007% among 270,000; AID 1868, 2009; also: potency is read from the fitted curve at half-maximal effect; % is scaled to controls: 0 for no effect and ±100 for the full control effect
Target sequence (P51570 whole entry, looked up): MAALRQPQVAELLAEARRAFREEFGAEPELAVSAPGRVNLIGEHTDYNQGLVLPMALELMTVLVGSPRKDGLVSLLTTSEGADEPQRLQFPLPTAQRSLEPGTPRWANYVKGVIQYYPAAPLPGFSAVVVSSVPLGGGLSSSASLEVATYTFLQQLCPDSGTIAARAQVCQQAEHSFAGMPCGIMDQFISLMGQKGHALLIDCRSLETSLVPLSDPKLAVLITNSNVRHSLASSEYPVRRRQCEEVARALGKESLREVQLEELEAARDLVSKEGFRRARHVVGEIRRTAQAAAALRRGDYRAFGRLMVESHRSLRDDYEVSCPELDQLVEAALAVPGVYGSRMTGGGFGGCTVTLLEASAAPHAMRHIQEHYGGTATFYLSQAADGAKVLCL
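5 nM enzyme, 35 uM ATP, 100 uM galactose, 20 mM HEPES pH8.0, 5 mM MgCl2; 1 h RT; residual ATP by Kinase-Glo Plus luminescence, qHTS format.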
A549 tox: Nrf2 qHTS screen for inhibitors: counterscreen for cytotoxicity; A549 ARE-Fluc cells, CellTiter-Fluor viability, 18-24 h; hit rate 0.16% among 390,000; Potency, µM (highest dose often 46 µM), inactives show top-dose activity change, negative = cytotoxicity, most hits filed as inhibitors; also: potency is read from the fitted curve at half-maximal effect; % is scaled to controls: 0 for no effect and ±100 for the full control effect
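Cytotoxicity counterscreen: CellTiter-Fluor fluorescence was measured in A549 ARE_Fluc cells after 18-24 h of compound exposure in a concentration series. The subsequent BugLite luminescent read reports ARE-luciferase activity.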
Nrf2 inh: Nrf2 qHTS screen for inhibitors. A549 ARE-Fluc reporter, luciferase luminescence, 18-24 h. Potency, µM (top dose mostly 46 µM), without a hit: at the highest dose activity change, negative = inhibition, hits mostly inhibitors. hit rate 2.1% among 360,000. AID 504444, 2011; also: potency is read from the fitted curve at half-maximal effect; % is scaled to controls: 0 for no effect and ±100 for the full control effect; nearly all actives have a fitted effect of over 60% in size
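Cells were seeded and rested 2 h, then exposed to compounds for 18-24 h. CellTiter-Fluor was read first as a viability measure. BugLite was added 15 min before the final luminescent read of ARE-luciferase activity in A549 cells.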
Numbers without * were called inactive; ? = inconclusive; . = no result shown; [ ] = remark or other dose. Unless noted, calls follow the shape of the dose curve; as a rule, active = well fitted curve in the direction sought with a large enough effect; inconclusive = small, poorly fitted or top-dose-only effect, or another doubt; inactive = no such curve, though single readings can be large; an effect the other way counts as inactive or inconclusive.

SMILES	Nrf2 ARE act	PI4K2A inh	miR-21 act	GALK inh	A549 tox	Nrf2 inh
COc1ccc(-c2c(Cc3ccccc3)nc(NC(=O)c3ccccc3F)n2C)cc1	.	4	.	.	.	.
COc1ccc(N2N=NN(C(C)C)C2=C(Cl)c2nnnn2-c2ccc(OC)cc2)cc1	16µM*	-1	.	.	-3%	24%
Cn1c(N)c(C(=O)COC(=O)c2cccnc2Cl)c(=O)n(C)c1=O	1%	-1	-6%	3%	-1%	2%
Cc1ccc(NS(=O)(=O)c2ccc3c(c2)CCN(C(=O)C(F)(F)F)C3)cc1C	.	.	.	.	2%	?
Cc1nc(CN(C)c2ncnc3cc(-c4ccc5c(c4)OCO5)ccc23)cs1	.	.	.	.	-3%	-10%
CCOCCOC(=O)/C=C/c1ccc(OC)cc1	.	0	.	.	.	.
CCCC(=O)OC12CCCN(C1)/C(=C/c1cccc(Cl)c1)C2 (stereo unspecified)	.	2	.	.	.	.
CCc1cccc(-n2c(=O)c3cccnc3n2CC(=O)Nc2ccc(OC)c(Cl)c2)c1	4%	2	13%	.	6%	8.2µM*
O=C(Nc1ccc(S(=O)(=O)Nc2ccccc2)cc1)c1ccc(CN2CCOCC2)cc1	0%	7	?	0%	-4%	4.1µM*
CC#C[C@]1(O)CC[C@H]2[C@@H]3CCC4=CC(=O)CCC4=C3[C@@H](c3ccc(N(C)C)cc3)C[C@@]21C	0%	3	16%	-3%	-19%	23µM*
COc1ccccc1N=Cc1c(C)c(C#N)c2[nH]c3ccccc3n2c1=O	1%	-6	-11%	-2%	-17%	-24%
CC1CCCN(C(=O)c2ccc(OC3CCN(CCc4ccccc4)CC3)cc2)C1 (stereo unspecified)	0%	3	2%	5%	1%	16µM*
CCCC(=O)N1CCN(c2ccc(NC(=O)c3cc4ccccc4o3)cc2Cl)CC1	-4%	18	?	1%	?	13µM*
O=C(Nc1cccc(Cl)c1Cl)C1CC(=O)N(c2ccc(Br)cc2)C1 (stereo unspecified)	-1%	-6	10%	-2%	-12%[1.84 µM]	7.3µM*
CN1CCN(c2ncnc3c2[nH]c2ccc(F)cc23)CC1	5%	2	-9%	-2%	3%	-6%
N#Cc1c(NC(=O)CSc2ncnc3sccc23)oc(-c2ccco2)c1-c1ccco1	10µM*	-27	4%	1%	-8%	-2%
Nc1c(N2CCOCC2)cc(Cl)c2nonc12	0%	-62*	-30%	1%	-16%	7%
CC(C)c1ccc(N(C(=O)c2snc(C(N)=O)c2N)C(C(=O)NCC2CCCO2)c2ccc(N(C)C)cc2)cc1 (stereo unspecified)	0%	-2	?	-1%	?	18µM*
COc1ccccc1-c1c(C(F)(F)F)oc2cc(OS(C)(=O)=O)ccc2c1=O	2%	2	5%	2%	-11%	8.2µM*
Cn1c(=O)[nH]c(=O)c2c1nc([N+](=O)[O-])n2Cc1ccccc1	?	?	?	7%	?	23µM*
CC(C)Oc1ccc(C(=O)Nc2nnc(SCC(=O)N3CCOCC3)s2)cc1	-2%	2	16%	-2%	-3%	5.2µM*
CCOc1ccc(S(=O)(=O)N2CCN(S(=O)(=O)c3ccc(C(C)=O)cc3)CC2)cc1	0%	-3	6%	16%	4%	6%
Cc1cc(C(=O)COC(=O)c2ccccc2O)c(C)n1Cc1cccs1	-3%	-5	?	0%	?	6.5µM*
COc1ccc(N2CCN(c3ncnc4onc(-c5ccc(F)cc5)c34)CC2)cc1	1%	2	10%	.	4%	-4%

Compound activity from PubChem.
